Vif imaging – inhibitors of HIV Vif; HEK293T cells, Vif self-association by quenched fluorescence, imaging, 24 h; inhibition, % at 7.49 µM; 0.35% of 340,000 active; AID 602346; in the data active = inhibition above about 50%, passing the limit was not always enough; inconclusive = no clear call, values can overlap the other calls; inactive = below about 31%
RAD54 branch – blocks human RAD54 Holliday junction branch migration; Q92698; FAM/BHQ fluorescence; inhibition, % at 10.4 µM; 0.14% of 360,000 active;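 active = mean normalized replicate activity at least 40 and at least half of replicates scoring 40 or more; inconclusive = only one of the two criteria met; inactive = mean below 40 and under half of replicates reaching 40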;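 also: 0% = median of neutral control wells and 100% = median of positive control wells; inhibitors cause a drop in the FAM fluorescence signal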
Target sequence (Q92698 whole entry, looked up): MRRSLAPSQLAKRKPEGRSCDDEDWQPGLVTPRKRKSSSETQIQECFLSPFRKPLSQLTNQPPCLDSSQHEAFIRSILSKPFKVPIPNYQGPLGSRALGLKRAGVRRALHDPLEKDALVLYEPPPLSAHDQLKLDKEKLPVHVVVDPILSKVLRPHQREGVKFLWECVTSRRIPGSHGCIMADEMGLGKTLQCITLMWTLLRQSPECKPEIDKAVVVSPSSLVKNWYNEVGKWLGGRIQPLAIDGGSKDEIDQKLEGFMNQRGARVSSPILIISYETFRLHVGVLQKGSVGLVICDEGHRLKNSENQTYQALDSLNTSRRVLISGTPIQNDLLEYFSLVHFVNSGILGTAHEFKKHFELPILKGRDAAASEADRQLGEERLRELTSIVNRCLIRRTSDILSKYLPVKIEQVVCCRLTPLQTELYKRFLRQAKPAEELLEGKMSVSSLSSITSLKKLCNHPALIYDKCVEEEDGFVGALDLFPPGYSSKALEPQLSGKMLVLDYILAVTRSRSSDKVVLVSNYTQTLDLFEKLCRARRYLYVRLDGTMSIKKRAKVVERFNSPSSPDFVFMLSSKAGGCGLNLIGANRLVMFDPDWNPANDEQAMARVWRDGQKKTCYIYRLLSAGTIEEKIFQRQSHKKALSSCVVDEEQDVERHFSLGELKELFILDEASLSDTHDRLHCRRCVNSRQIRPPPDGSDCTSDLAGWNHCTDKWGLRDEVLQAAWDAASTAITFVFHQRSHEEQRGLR
ABCB6 inh 2 – human ABCB6 transporter inhibition; Q9NP58; K562-ABCB6 porphyrin accumulation, flow cytometry, 1 h; hits give low values; fluorescence ratio to DMSO, % at 10 µM; 0.19% of 360,000 active;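 active = fluorescence ratio to DMSO below 75%, the collection mean minus 3 SD; inconclusive = too few cells collected in the well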;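 also: signal is porphyrin accumulated inside mitochondria; 100% equals median channel fluorescence of DMSO control wells; lower ratio means ABCB6 inhibition with less porphyrin fluorescence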
Myeloid diff 2 – compounds promoting myeloid differentiation; ER-HoxA9 myeloid progenitors, lysozyme-GFP differentiation, flow cytometry; 1% of 360,000 active; calls only at 10 µM;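 active = normalized GFP-positive differentiation at or above the plate's own cutoff, the solvent-only control mean plus 3 SD; inconclusive = no clear call, values can overlap the other calls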;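 also: cells exposed to compound for four days before flow analysis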
Glyco luc inh – blocks N-linked glycosylation in D54 reporter cells; D54 ERlucT glycosylation luciferase reporter, 24 h; percent of 100 nM tunicamycin response; reporter increase, % at 12.5 µM; 0.23% of 360,000 active;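 active = mean luciferase reporter signal, scaled so untreated is 0 and the glycosylation-blocking control 100, at or above a set limit in every replicate; inconclusive = mean reaches the limit but not every replicate does; inactive = mean below the limit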;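 also: luciferase carries N-glycosylation sites so blocking glycosylation raises the light; 0% = median of neutral control wells and 100% = median of 100 nM tunicamycin wells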
An asterisk follows results filed as active; i = inactive; ? = inconclusive; nt = not tested or not shown; + = active, no number. Sampled rows, rich in hits. Any-hit rate of the full collection: about 1.6%.

SMILES | Vif imaging | RAD54 branch | ABCB6 inh 2 | Myeloid diff 2 | Glyco luc inh
COc1cc([C@@H]2c3cc4c(cc3[C@H](O)[C@H]3COC(=O)[C@H]23)OCO4)cc(OC)c1OC | + | -5 | 93 | ? | 12
CCOC(=O)C1CCN(Cc2cc(=O)oc3c(C)c(C)ccc23)CC1 | -10 | -2 | 107 | + | 4
O=C(COc1ccccc1)NCc1ccccc1 | -3 | 0 | 101 | i | 0
Clc1ccc(-c2nc3ccccn3c2CN2CCOCC2)cc1 | -4 | nt | 93 | + | 2
O=C1c2[nH]nc(-c3ccccc3O)c2C(c2ccccc2)N1Cc1ccco1 (stereo unspecified) | -10 | -2 | 93 | + | -4
Cc1ccc(NC(=O)CC2SC(=NCC3CCCO3)NC2=O)cc1Cl (stereo unspecified) | 87* | nt | 96 | i | -1
COc1cc(N2CCCC2)c(OC)cc1/C=C(/C#N)c1cccc(F)c1 | nt | -26 | 301 | + | -1
COc1ccccc1CC(=O)Nc1ccon1 | 56* | -6 | 94 | i | 1
COc1ccc(S(=O)(=O)Nc2cccc3c2O[C@@H](CN(C)C(=O)Nc2ccc4c(c2)OCO4)[C@@H](C)CN([C@@H](C)CO)C3=O)cc1 | nt | -1 | nt | nt | nt
CC(=O)Nc1ccc2c(c1)C(=O)N(C)[C@@H]1CC[C@H](CC(=O)NCC3CCCCC3)O[C@H]1CO2 | nt | -3 | nt | nt | nt
CN(c1ccc(C(=O)Nc2ccc3c(c2)OCCO3)cc1)S(C)(=O)=O | -11 | 7 | 95 | + | -3
COc1cccc(NC(=O)C[C@@H]2CC[C@@H]3[C@H](COc4ccc(NC(C)=O)cc4C(=O)N3C)O2)c1 | nt | -9 | nt | nt | nt
COc1cc2c(cc1OC)-c1c(OC)c(OC)cc3ccnc(c13)C2=O | -4 | 88* | 97 | ? | -10
COc1cccc(C(NC(C)=O)c2nc(-c3ccccc3C)cs2)c1 (stereo unspecified) | 0 | -11 | 92 | i | 45*
CCc1nnc2n1N=C(c1ccc(OC)cc1)CS2 | -13 | -2 | 101 | i | 37*
O=S1(=O)CCC(NC(=S)Nc2ccc(Cl)cc2)C1 (stereo unspecified) | -1 | nt | 73* | i | 0
CCC(=O)Nc1sc2c(c1C#N)CC(C)(C)NC2(C)C | 13 | 0 | 90 | i | 1
C[C@@H]1CN([C@H](C)CO)C(=O)Cc2cc(NC(=O)Cc3ccccc3)ccc2O[C@H]1CN(C)S(=O)(=O)c1ccc(F)cc1 | nt | -2 | nt | nt | nt
C[C@@H]1CCCCO[C@H](CN(C)C(=O)Nc2ccc(F)cc2)[C@@H](C)CN([C@@H](C)CO)C(=O)c2cc(NS(=O)(=O)c3ccc(F)cc3)ccc2O1 | nt | -10 | nt | nt | nt
CCCC#Cc1cnc2c(c1)C(=O)N([C@H](C)CO)C[C@H](C)[C@@H](CN(C)C(=O)Nc1ccc(OC)cc1)O2 | nt | 8 | nt | nt | nt
CC(C)(C)C(=O)/C=C(\N)c1ccccn1 | 1 | -7 | 101 | + | 1
CCCNC(=O)CSc1nc(-c2cccs2)cc(C(F)(F)F)n1 | 0 | 0 | 89 | i | -4
C/C=C/c1ccc2c(c1)O[C@H](CN(C)C(=O)c1cnccn1)[C@H](C)CN([C@@H](C)CO)S2(=O)=O | nt | -1 | nt | nt | nt
CC(C)c1ccc(NC2CCCN(C(=O)CCN3CCCC3=O)C2)cc1 (stereo unspecified) | 0 | 3 | 81 | + | -1
CN(C)c1ccc(/C=C/c2nc3ccccc3s2)cc1 | 4 | -8 | 120 | + | -17
SMILES | Vif imaging | RAD54 branch | ABCB6 inh 2 | Myeloid diff 2 | Glyco luc inh
CCNC(=O)C[C@@H]1CC[C@@H]2[C@H](COC[C@@H](O)CN2C(=O)Nc2ccc(C(F)(F)F)cc2)O1 | nt | -1 | nt | nt | nt
CCC(=O)c1ccc(OCC(=O)Nc2nn3cnnc3s2)cc1 | 68* | 2 | 91 | i | 1
CCN(CC)c1nc(N)c2c(N)n(-c3ccccc3C)c(=S)c(C#N)c2c1C#N | 5 | -12 | 102 | + | 2
CO[C@@H]1CN(C)C(=O)c2ccc(NC(=O)C3CCOCC3)cc2OC[C@@H](C)N(CC2CC2)C[C@@H]1C | nt | 7 | nt | nt | nt
O=C(O)CSCC(=O)N1CCCN(c2nccc(C(F)(F)F)n2)CC1 | -7 | -4 | 94 | i | 0
CCOc1ccc(OCc2cccc(C(=O)N3CCCC3)c2)cc1 | 53* | -10 | 102 | i | -9
COc1cc(C(=O)NCC(=O)N/N=C/c2ccccn2)cc(OC)c1OC | 10 | nt | 102 | i | 2
CCOC(=O)/C=C1\CC(C(=O)OCC)Oc2ccccc21 (stereo unspecified) | 0 | 5 | 98 | i | 1
C[C@@H]1CCCCO[C@@H](CN(C)S(=O)(=O)c2ccc(F)cc2)[C@@H](C)CN([C@H](C)CO)C(=O)c2cc(NC(=O)Nc3ccccc3)ccc2O1 | nt | -18 | nt | nt | nt
CC1(C)Cc2nc3sc4c(SCC(=O)NCc5ccccc5)ncnc4c3cc2CO1 | -3 | -7 | 97 | + | 24
CCN(CC)c1ccc(C=C2SC(=S)NC2=O)cc1 | nt | nt | 700 | + | -1
COc1cc(NC(=O)CCNC(=O)Cn2cnc3sc4c(c3c2=O)CCCC4)cc(OC)c1OC | -1 | 7 | 86 | + | 2
COc1ccccc1N=Nc1c(O)[nH]c2ccc(Br)cc12 | 4 | -18 | 232 | + | 0
O=C(Nc1ccccc1)N1C[C@H]2[C@@H](c3ccccc31)[C@@H](CO)N2C(=O)c1ccncc1 | nt | 2 | nt | nt | nt
C[C@H](CO)N1C[C@H](C)[C@@H](CN(C)Cc2ccncc2)Oc2c(NC(=O)Nc3ccc4c(c3)OCO4)cccc2C1=O | nt | -8 | nt | nt | nt
C[C@H](CO)N1C[C@H](C)[C@@H](CN(C)C(=O)Nc2cc(F)ccc2F)Oc2cc(/C=C/c3ccccc3)ccc2S1(=O)=O | nt | 7 | nt | nt | nt
Cc1ccc(S(=O)(=O)N2CCCCC2C(=O)O)cc1 (stereo unspecified) | 5 | nt | 94 | i | 0
C[C@@H]1CCCCO[C@H](CN(C)C(=O)C2CCCCC2)[C@@H](C)CN([C@@H](C)CO)C(=O)c2cc(NC(=O)CCCN(C)C)ccc2O1 | nt | 6 | nt | nt | nt
Cn1c(-c2ccccc2)c(/C=N/NC(=O)c2ccc(O)cc2)c2ccccc21 | 18 | -3 | 96 | i | 54*
COc1ccc(CCNC(=O)c2cc(-c3ccccc3O)n[nH]2)cc1OC | 0 | 5 | 92 | i | -1
O=C(Nc1ccc(N2CCN(C(=O)c3cccs3)CC2)cc1)c1ccccc1F | 10 | 8 | 92 | + | -5
CN1c2ccc(Br)cc2[C@H]2[C@H](CCN2C(=O)c2cccc(F)c2)[C@@H]1CO | nt | -11 | nt | nt | nt
O=C(Nc1ccccc1Cl)c1cc(S(=O)(=O)N2CCCCC2)ccc1N1CCOCC1 | -5 | -1 | 94 | i | -2
CC(C)Cn1c(N)c(C(=O)COC(=O)c2cc(-c3ccco3)nc3ccccc23)c(=O)n(C)c1=O | -1 | -4 | 90 | + | -1
Cc1ccc(S(=O)(=O)N2CCN(C(=O)c3ccccc3)CC2)cc1 | -14 | 8 | 93 | + | -1

Screening results from PubChem.
